# Laboratory results from PubChem BioAssay (NCI).
# Compounds without any hit were thinned out: in the full panel of roughly 83,000, 20% have a hit.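 Treatment: one concentration, 48 hours, 96-well format. Scoring: percent growth, with anything below 10 considered active.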 A number with no mark means an inactive call. The source made the active and inactive calls.
# Experiments:
# Test in all cases: NCI-60 one-dose screen, 48 h (100 = growth as untreated, 0 = no growth, -100 = all killed)
# Settings in all cases: 10 µM unless noted
# NCI-H23 lung = test system: NCI-H23 lung
# NCI-H226 lung = test system: NCI-H226 lung
# HOP-62 NSCLC = test system: HOP-62 NSCLC
# NCI-H460 lung = test system: NCI-H460 lung
# HOP-92 NSCLC = test system: HOP-92 NSCLC
# NCI-H522 lung = test system: NCI-H522 lung
# A549/ATCC NSCLC = test system: A549/ATCC NSCLC
# 786-0 renal = test system: 786-0 renal
# COLO 205 colon = test system: COLO 205 colon
# DU-145 prostate = test system: DU-145 prostate
# K-562 leukemia = test system: K-562 leukemia
# MALME-3M melanoma = test system: MALME-3M melanoma
# MDA-MB-231 breast = test system: MDA-MB-231 breast
# RXF 393 renal = test system: RXF 393 renal
# SF-268 CNS = test system: SF-268 CNS
# SF-295 CNS = test system: SF-295 CNS
# SF-539 CNS = test system: SF-539 CNS
# UACC-257 melanoma = test system: UACC-257 melanoma
# M14 melanoma = test system: M14 melanoma
SMILES,growth (NCI-H23 lung),growth (NCI-H226 lung),growth (HOP-62 NSCLC),growth (NCI-H460 lung),growth (HOP-92 NSCLC),growth (NCI-H522 lung),growth (A549/ATCC NSCLC),growth (786-0 renal),growth (COLO 205 colon),growth (DU-145 prostate),growth (K-562 leukemia),growth (MALME-3M melanoma),growth (MDA-MB-231 breast),growth (RXF 393 renal),growth (SF-268 CNS),growth (SF-295 CNS),growth (SF-539 CNS),growth (UACC-257 melanoma),growth (M14 melanoma)
O=C(NCCCCCCNC(=O)OCc1ccc2c(Cl)cc(Cl)c(O)c2n1)OCc1ccc2c(Cl)cc(Cl)c(O)c2n1,-69.2% (active),1.25% (active),-42.5% (active),-30.7% (active),-60.1% (active),-57.4% (active),-39.6% (active),-63.1% (active),-82.5% (active),-50.4% (active),1.59% (active),-84.5% (active),-92.7% (active),-87% (active),-50.7% (active),32.4%,-97.1% (active),-29.3% (active),-38.7% (active)
CN(C)c1ccc(/C=C2\C=C(c3nc4ccccc4s3)OC2=O)cc1,91.9%,82.2%,91.7%,95.2%,77.8%,89.4%,94.7%,102%,102%,104%,83.8%,98.3%,73.9%,110%,98.6%,92%,104%,114%,101%
Cc1nn(-c2ccc([N+](=O)[O-])cc2)c2ncnc(N/N=C/c3ccccc3O)c12,15.3%,35%,-2.87% (active),0.666% (active),36.6%,0.557% (active),13%,3.2% (active),1.21% (active),20.7%,11.2%,2.12% (active),29%,15.7%,9.25% (active),12.6%,7.49% (active),13.2%,-17.7% (active)
CCOC(=O)NC(=S)n1oc(=O)c2ccccc21,97.7%,102%,99.4%,101%,,99.3%,103%,111%,103%,106%,112%,95.4%,96.8%,111%,96.1%,103%,95.6%,105%,104%
C=C(C)[C@@H]1CC[C@]2(C)[C@H](C=CC3=C4C[C@@](C)(CO)CC[C@]4(C)CC[C@]32C)[C@@]1(C)CCCN,-37.1% (active),90.8%,-54.9% (active),-86.2% (active),-52.9% (active),-43.1% (active),-62.2% (active),-97.3% (active),-64.4% (active),-72.7% (active),0.273% (active),-45.2% (active),-75.7% (active),-69.5% (active),-55.8% (active),73.3%,-90% (active),-60.4% (active),-66.2% (active)
Clc1ccc(Nc2ncc(Cc3cccc(Cl)c3Cl)s2)cc1,88.7%,102%,108%,97.6%,89%,80.2%,86.7%,95.2%,104%,102%,86.8%,96.7%,99.6%,93.3%,98.3%,100%,94.7%,96.6%,103%
Fc1cc2[nH]ncc2c2c3c(c(-c4cn[nH]c4C(F)(F)F)nc12)CCCC3,-12.2% (active),6.19% (active),-1.79% (active),2.41% (active),-71% (active),-24.2% (active),2.17% (active),1.39% (active),-45.6% (active),5.47% (active),-34.5% (active),10.5%,7.95% (active),-56.2% (active),0.494% (active),5.61% (active),-66.9% (active),2.49% (active),-2.16% (active)
CCN(CCNc1ccc(C)c2sc3cc(Cl)ccc3c(=O)c12)CC(C)(C)O,82.3%,87.6%,45.3%,44.4%,48.3%,76.7%,50.9%,47.6%,21.4%,86.8%,29.7%,67.5%,32%,-18.5% (active),79.8%,88%,65.8%,-8.78% (active),-65.9% (active)
Cn1c(=O)[nH]c(=O)c2nc3c(nc21)-c1ccccc1C3=O,95.6%,92.2%,94.3%,102%,100%,96.4%,106%,101%,114%,104%,99%,102%,101%,99.3%,99.3%,97.7%,95.8%,102%,99.4%
O=C(/C=C/c1ccccc1)c1ccc(-n2cc(CN3CCN(c4cc5c(cc4F)c(=O)c(C(=O)O)cn5C4CC4)CC3)nn2)cc1,79.7%,73%,79.6%,76.1%,79.6%,80.1%,88.9%,54.2%,108%,76.3%,56%,91.2%,89.4%,58.3%,70.4%,91.7%,69%,91%,84.4%
COc1ccc(N/N=C/c2cn(-c3ccc(C(=O)O)cc3)nc2-c2cc3ccccc3oc2=O)cc1,86.7%,75.3%,84%,47.4%,86.6%,52.3%,57.1%,59%,84.3%,84.2%,11.3%,109%,77.9%,111%,68.5%,22.5%,50%,88.9%,42.3%
CSc1nc(-c2ccco2)c(C#N)c(=O)n1C,66.1%,101%,89.5%,105%,91.6%,100%,100%,104%,97.2%,106%,101%,88.8%,107%,112%,106%,97.9%,89.7%,96.9%,108%
COc1ccc2cc(-c3nc4ccc(C)cn4c3NCc3ccco3)c(=O)[nH]c2c1,70.2%,76.4%,90.7%,88.9%,20.6%,87.3%,85.2%,67.9%,76%,71.7%,74.3%,75.4%,49.6%,73.4%,71.6%,74.8%,65.5%,103%,86.8%
Nc1cc(-c2ccc(Cl)cc2)nn1-c1nnc(/C=C/c2ccco2)c(=O)[nH]1,58.8%,47.4%,71.3%,20.4%,60.3%,74.9%,37.3%,46.9%,72.6%,63.3%,41.7%,72.5%,74.2%,67.8%,52.5%,9.9% (active),55.4%,69.6%,57.4%
Cc1ccc(S(=O)(=O)OC[C@]23CCC(C)(C)C[C@H]2C2=CC[C@@H]4[C@@]5(C)CCCNC(C)(C)[C@@H]5CC[C@@]4(C)[C@]2(C)CC3)cc1,73.7%,81.8%,78.1%,-60.2% (active),41.8%,62%,34.6%,34.7%,-66.5% (active),37.9%,-20% (active),95.8%,45.6%,67.9%,69.6%,104%,74.8%,97.4%,80.7%
CN(C)CCn1c(=O)c2ccccc2n2nc3ccccc3c12,87.3%,84.8%,90.9%,70.4%,99.6%,97.4%,61.2%,93.9%,57.2%,101%,86.5%,92.4%,90.8%,74.3%,98.6%,75%,87.9%,105%,92.1%
